Source: PubChem BioAssay (several laboratories)
Shown are actives, neighbours in structure and some others; about 21% of the full set was active somewhere.
CYP2C19 activ: human CYP2C19 activators, primary screen, biochemical, luminescence; activation factor at 5 µM; recombinant CYP2C19, luciferin-H EGE luminescence; active compounds read high; 0 = fully inhibited enzyme, 1 = untreated enzyme; Cytochrome P450 2C19 (Homo sapiens), P33261; 96,000 tested, under 10 active;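 active means activation factor of at least 2 at 5 µM in the primary screen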;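 further: 0 = wells with 2.5 mM tranylcypromine and 1 = vehicle-only wells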
Target sequence (P33261 whole entry, looked up): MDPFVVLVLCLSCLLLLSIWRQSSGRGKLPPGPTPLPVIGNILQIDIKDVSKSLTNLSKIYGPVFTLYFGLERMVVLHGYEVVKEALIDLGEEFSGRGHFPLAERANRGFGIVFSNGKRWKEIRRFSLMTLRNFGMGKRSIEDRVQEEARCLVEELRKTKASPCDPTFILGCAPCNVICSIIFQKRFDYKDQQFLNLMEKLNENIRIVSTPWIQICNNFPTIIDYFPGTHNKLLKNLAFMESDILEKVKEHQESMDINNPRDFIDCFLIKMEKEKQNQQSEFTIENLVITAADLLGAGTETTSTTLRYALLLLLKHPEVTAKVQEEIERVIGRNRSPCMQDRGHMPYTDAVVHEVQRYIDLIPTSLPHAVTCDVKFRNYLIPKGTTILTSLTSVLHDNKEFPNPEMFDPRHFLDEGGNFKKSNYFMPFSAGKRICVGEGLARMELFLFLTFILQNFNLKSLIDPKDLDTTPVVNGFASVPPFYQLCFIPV
CYP2C19 inhib: blockers of cytochrome P450 2C19 activity – biochemical, luminescence, ADME assay, primary screen | P33261 | CYP2C19 Supersomes, luciferin-H EGE luminescence, 30 min | inhibition, % at 5 µM | 96,000 tested, 21% active;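 active means CYP2C19 inhibition above a set limit at 5 µM in the primary screen, cut at about 50% in these data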;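 further: plate controls were negative control wells for no effect and 2.5 mM tranylcypromine positive control for full effect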
CYP2C9 activ: human CYP2C9 activators, primary screen, biochemical, luminescence. recombinant CYP2C9, luciferin-H conversion; active compounds read high; factor 1 = untreated enzyme, 0 = blocked. activation factor at 5 µM. 96,000 tested, 1.4% active. AID 1024, 2008;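 active means activation factor of 2 or more for CYP2C9 at a 5 µM dose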;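 further: 0 = sulfaphenazole-blocked wells and 1 = vehicle-only wells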
CYP2C9 inhib: blockers of cytochrome P450 2C9 activity – biochemical, luminescence, ADME assay, primary screen; P11712; CYP2C9 Supersomes, luciferin-H conversion; inhibition, % at 5 µM; 96,000 tested, 20% active; AID 777, 2007;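 active means blocking of liver enzyme CYP2C9 beyond about 50% at 5 µM, limit read from the data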
MRP1 act: H69AR viability gain despite doxorubicin, primary screen, MRP-1 activator project, H69AR cells, CellTiter-Glo; 140,000 tested, 0.61% active; viability increase, % at 10 µM; viability rescue;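 active means viability gain under doxorubicin at or above a set limit, the compound median plus 3 SD, cut at about 4.7% in these data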;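 further: MRP-1 overexpressing cells given doxorubicin 25 µM after compound pretreatment; 18-22 h compound pretreatment then 72 h with doxorubicin before readout; 0% = doxorubicin-only wells and 100% = vehicle-treated cells without doxorubicin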
MRP resist rev: reversal of MRP1-mediated doxorubicin resistance, primary screen, H69AR cells, doxorubicin co-treatment | H69AR cells + 2 uM doxorubicin, CellTiter-Glo, 72 h | differential viability (reversal), % at 10 µM | 85,000 tested, 0.04% active;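 active means viability drop by adding the cancer drug above about 55%, with treated viability meeting a 40% cutoff, limit read from the data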;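 further: viability without doxorubicin minus viability with 2 µM doxorubicin for each compound; larger differential means the compound sensitizes cells more to doxorubicin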
* hit, by the source's call; x = no result given.

SMILES	CYP2C19 activ	CYP2C19 inhib	CYP2C9 activ	CYP2C9 inhib	MRP1 act	MRP resist rev
Cc1ccc(S(=O)(=O)NC2CCCc3ccccc32)cc1C (centres undefined)	0.9	9	1.5	-54	-3	12
CCCCC1C(C#N)=C(C)NC2=C1C(=O)CC(C)(C)C2 (centres undefined)	0.1	90*	0.1	86*	-2	3
CCSc1ccccc1C(=O)Nc1cccc(OC)c1	0.6	41	0.9	7	-2	1
COc1ccc(NC(=O)CCNC(C)=O)cc1NS(=O)(=O)c1ccc(F)cc1	0.5	52*	0.7	29	-1	9
Cc1cccc(NC(=S)NNC(=O)c2csc3c2CCC(C)C3)c1 (centres undefined)	0.8	25	0.6	43	0	x
CS(=O)(=O)c1ccccc1COC(=O)Nc1ccc(Cl)cc1	0.3	69*	1	-1	-1	x
Cc1ccc(CNC(=O)C2CCN(S(=O)(=O)N3CCOCC3)CC2)cc1	1.1	-8	1.1	-5	1	7
COc1cc(NS(=O)(=O)c2ccc(C)cc2)ccc1-n1cnnn1	0.6	44	0.3	72*	6.3*	-8
Cc1ccc(-c2csc(NC(=O)C3=NN(c4ccccc4)C(=O)CC3)n2)cc1	x	x	x	x	1	x
C/C(=N\NC(=O)COc1ccc(C)cc1C(C)C)c1ccc(-n2ccnc2)cc1	x	x	x	x	2	x
c1ccc(-c2nc3ccccc3c3nncn23)cc1	0.8	21	0.9	6	-4	3
Cc1onc(-c2ccccc2Cl)c1C(=O)NCc1ccc(N2CCCC2=O)cc1	0.5	53*	0.3	67*	-2	1
CCC(c1nnnn1CCc1ccccc1)N1CCN(C(=O)c2ccco2)CC1 (centres undefined)	0.9	6	0.9	12	-3	6
NS(=O)(=O)c1ccc(NC(=O)CSc2nnc(-c3cnccn3)n2-c2ccccc2)cc1	1.2	-17	1.3	-26	-2	8
O=C(/C=C/c1ccc(Cl)cc1)N1CCN(c2ccccn2)CC1	x	x	x	x	2	x
Cc1ccc(S(=O)(=O)N2CCOCC2)cc1NC(=O)COC(=O)c1cc(=O)c2ccccc2o1	x	x	x	x	-4	x
COc1cccc(C2C(C(=O)OCc3ccccc3)=C(C)Nc3ncnn32)c1OC (centres undefined)	0.4	64*	0.9	10	1	-8
CC(C)CC(=O)Nc1ccccc1N1CCN(C(=O)c2ccccc2)CC1	0.2	77*	0.2	76*	-3	4
COc1cccc(C2C(C(=O)c3sc(C)nc3C)=C(O)C(=O)N2CCN(C)C)c1OC (centres undefined)	1	2	1.1	-5	x	-3
CC1=C(C(=O)NCc2ccc3c(c2)OCO3)C2(CCC(C)CC2)OC1=O (centres undefined)	0.3	66*	0.2	85*	0	7
COC(=O)COc1ccc(S(=O)(=O)Nc2ccc3c(c2)OCO3)cc1Cl	0	98*	0.3	70*	-1	8
Cc1cc(C)n(CC(=O)n2c(C)c(C)c3ccccc32)n1	x	x	x	x	-3	-5
Cc1ccc(NCc2nnc(SCC(=O)Nc3cccc(O)c3)n2CC2CCCO2)c(C)c1 (centres undefined)	0.3	67*	0.2	81*	-3	-13
COc1ccc(CCNC(=O)c2cc(-c3cc(C)ccc3O)n[nH]2)cc1OC	0.6	36	0.2	80*	0	-5
N#CC1=C(N)C(C#N)(C#N)C2(C(=O)Nc3ccccc32)C2CCCC=C12 (centres undefined)	0.6	35	0.4	55*	-1	0
SMILES	CYP2C19 activ	CYP2C19 inhib	CYP2C9 activ	CYP2C9 inhib	MRP1 act	MRP resist rev
Cc1cc(=O)oc2cc(OCC3CC(c4ccc(N(C)C)cc4)=NO3)ccc12 (centres undefined)	0.9	10	0.9	15	-1	-2
Nn1c(SCC(=O)NC2CCCCC2)nnc1-c1ccccc1	0.7	31	1.1	-10	-2	9
COC(=O)c1ccc(CSc2nnc(NC(=O)C3CC(=O)N(Cc4ccc(C)cc4)C3)s2)cc1 (centres undefined)	x	x	x	x	-3	x
Cc1cc(C)n(S(=O)(=O)c2cc(C(=O)O)c(Cl)cc2Cl)n1	0.9	11	0.8	22	x	15
CCOc1ccc(OCC)c(S(=O)(=O)N2CCC(C)CC2)c1	0.4	60*	0.7	34	-1	4
O=C(Nc1ccc(Cl)cc1)C1CCC(=O)N1Cc1ccccc1Cl (centres undefined)	0.2	79*	0.1	91*	-1	x
COc1cnn(-c2ccc(C)cc2)c(=O)c1SCc1ccccc1	0.7	25	0.9	12	0	x
CC(C)CCn1c(SCc2ccc(Cl)cc2)nc2c1c(=O)[nH]c(=O)n2C	0.5	51*	0.2	79*	-1	-13
Cc1cc(NC(=O)CSc2nc3ccccc3c(=O)n2-c2ccccc2)no1	0.9	9	0.7	30	-1	x
COc1ccc(/C=C2/SC(=O)N(CC(=O)Nc3cc(C)on3)C2=O)cc1OC	x	x	x	x	0	x
Cc1cc(Cl)cc(C)c1OCCCCn1ccnc1	0	100*	0	96*	0	4
COc1cccc(NC(=O)C2CCCN(S(=O)(=O)c3cccc4cccnc34)C2)c1 (centres undefined)	0.7	33	1	-2	-3	13
CCC(=O)N1CCN(c2ccc(Cl)cc2NC(=O)Cc2ccc(Cl)cc2)CC1	0.5	51*	0.5	45	-2	-4
N#Cc1nc(-c2ccc(Cl)cc2)oc1NCc1cccc2c1OCO2	0.7	34	0.1	94*	0	3
COc1cccc(/C=C2/CN(C)CC3=C2OC(N)=C(C#N)C3c2cccc(OC)c2)c1 (centres undefined)	x	x	x	x	-4	29
Cc1ccc(S(=O)(=O)n2ccc(-c3cccc(OCc4c(F)cccc4Cl)c3)n2)cc1	0.8	20	0.3	68*	1	x
COCc1nnc(NC(=O)c2ccc(S(=O)(=O)N(C)c3ccccc3)cc2)o1	0.9	5	0.2	77*	-4	-12
CC(=O)c1cccc(NC(=O)N2CCCC2C(=O)Nc2ccccc2C)c1 (centres undefined)	1	4	0.4	56*	-1	6
O=C(NC1CC2CCCC(C1)N2C(=O)Nc1ccccc1)c1ccncc1 (centres undefined)	0.1	92*	0.6	40	-2	6
Cc1ccc(NC(=O)CN2CCCCCC2)c(Br)c1	0.2	80*	0.9	14	-1	14
O=C(CSc1nc2ncccc2[nH]1)NCc1ccccc1	0.7	30	1.2	-24	0	-3
COc1ccccc1NC(=O)CN1CCC(C(=O)c2ccc(F)cc2)CC1	0.5	52*	1.1	-11	-3	-8
C#CC(=O)N(c1cccc(OC)c1)C(C(=O)NC1CCCC1)c1cccs1 (centres undefined)	0.4	57*	0.8	24	-5	x
